The campaign covered roughly 5,500 compounds. About 2,000 (36%) were called active. About 18% were inconclusive and are not listed. Rule as the data show it: active = normalized growth mostly below about 0.91 (no sharp cut-off); inconclusive = no clear call, values can overlap the other calls; inactive = mostly above about 0.92. The list shows a part of the results.
Assay: chemical genetic growth profiling, strain panel (AID 1159580);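 also: tested at 20 µM; growth read once vehicle control cultures reached saturation at 30 °C; 1 = growth at the plate median or of vehicle wells; lower values mean less growth of the strain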
Settings: S. cerevisiae deletion strains, growth OD

Measured: normalized growth

O=c1cc(-c2cccc(O)c2)oc2ccc(O)cc12
active: locus YDR137W, strain rgp1, stronger effect = lower value 0.778 | locus YLR221C, strain rsa3, stronger effect = lower value 0.894 | locus YLR262C, strain YPT6 (second series), stronger effect = lower value 0.804 | locus YPL106C, strain sse1, stronger effect = lower value 0.827
inactive: locus YAL021C, strain ccr4, stronger effect = lower value 0.959 | locus YAL026C, strain drs2, stronger effect = lower value 0.946 | locus YAL030W, strain snc1, stronger effect = lower value 0.957 | locus YBL061C, strain skt5, stronger effect = lower value 0.952 | locus YBR009C, strain hhf1, stronger effect = lower value 0.934 | locus YBR023C, strain chs3, stronger effect = lower value 0.947 | locus YBR171W, strain sec66, stronger effect = lower value 0.956 | locus YBR231C, strain swc5, stronger effect = lower value 0.939 | locus YBR279W, strain paf1, stronger effect = lower value 0.962 | locus YCL011C, strain gbp2, stronger effect = lower value 0.933 | locus YCL016C, strain dcc1, stronger effect = lower value 0.952 | locus YCL061C, strain MRC1, stronger effect = lower value 0.949 | locus YCL069W, strain vba3, stronger effect = lower value 0.969 | locus YCR088W, strain abp1, stronger effect = lower value 0.962 | locus YDL005C, strain med2, stronger effect = lower value 0.951 | locus YDL040C, strain nat1, stronger effect = lower value 0.971 | locus YDR001C, strain nth1, stronger effect = lower value 0.943 | locus YDR069C, strain doa4, stronger effect = lower value 0.946 | locus YDR159W, strain sac3, stronger effect = lower value 0.975 | locus YDR195W, strain ref2 1.06 | locus YDR297W, strain sur2, stronger effect = lower value 0.953 | locus YDR334W, strain swr1, stronger effect = lower value 0.924 | locus YDR335W, strain msn5, stronger effect = lower value 0.938 | locus YDR392W, strain spt3, stronger effect = lower value 0.873 | locus YEL003W, strain gim4, stronger effect = lower value 0.943 | locus YEL037C, strain rad23, stronger effect = lower value 0.964 | locus YEL061C, strain CIN8 (second series), stronger effect = lower value 0.951 | locus YER015W, strain faa2, stronger effect = lower value 0.936 | locus YER016W, strain bim1, stronger effect = lower value 0.944 | locus YER111C, strain swi4, stronger effect = lower value 0.956 | locus YER155C, strain BEM2 (second series), stronger effect = lower value 0.925 | locus YFR010W, strain ubp6, stronger effect = lower value 0.962 | locus YGL167C, strain pmr1, stronger effect = lower value 0.942 | locus YGL173C, strain kem1, stronger effect = lower value 0.941 | locus YGL227W, strain vid30, stronger effect = lower value 0.953 | locus YGL240W, strain doc1, stronger effect = lower value 0.91 | locus YGL253W, strain hxk2, stronger effect = lower value 0.952 | locus YHR013C, strain ard1, stronger effect = lower value 0.953 | locus YHR027C, strain rpn1, stronger effect = lower value 0.955 | locus YHR142W, strain chs7, stronger effect = lower value 0.885 | locus YJL092W, strain hpr5, stronger effect = lower value 0.953 | locus YJL095W, strain BCK1 (second series), stronger effect = lower value 0.942 | locus YJL115W, strain asf1, stronger effect = lower value 0.947 | locus YJL129C, strain trk1, stronger effect = lower value 0.903 | locus YJL154C, strain vps35, stronger effect = lower value 0.962 | locus YJL164C, strain tpk1, stronger effect = lower value 0.947 | locus YJL166W, strain qcr8, stronger effect = lower value 0.95 | locus YJL187C, strain SWE1, stronger effect = lower value 0.936 | locus YKL160W, strain elf1, stronger effect = lower value 0.936 | locus YKR026C, strain gcn3, stronger effect = lower value 0.948 | locus YKR091W, strain srl3, stronger effect = lower value 0.952 | locus YLL001W, strain dnm1, stronger effect = lower value 0.945 | locus YLL026W, stronger effect = lower value 0.947 | locus YLL041C, strain sdh2, stronger effect = lower value 0.951 | locus YLR027C, strain aat2, stronger effect = lower value 0.938 | locus YLR258W, strain gsy2, stronger effect = lower value 0.939 | locus YLR320W, strain mms22, stronger effect = lower value 0.923 | locus YLR342W, strain FKS1, stronger effect = lower value 0.983 | locus YLR357W, strain rsc2, stronger effect = lower value 0.906 | locus YLR370C, strain arc18, stronger effect = lower value 0.933 | locus YLR384C, strain iki3, stronger effect = lower value 0.951 | locus YML120C, strain ndi1, stronger effect = lower value 0.952 | locus YMR058W, strain fet3, stronger effect = lower value 0.942 | locus YMR125W, strain sto1, stronger effect = lower value 0.959 | locus YMR129W, stronger effect = lower value 0.983 | locus YMR205C, strain PFK2, stronger effect = lower value 0.944 | locus YMR231W, strain pep5, stronger effect = lower value 0.958 | locus YNL071W, strain lat1, stronger effect = lower value 0.958 | locus YNL209W, strain ssb2, stronger effect = lower value 0.945 | locus YNL248C, strain rpa49, stronger effect = lower value 0.931 | locus YNL322C, strain KRE1 (second series), stronger effect = lower value 0.958 | locus YNR049C, strain mso1, stronger effect = lower value 0.942 | locus YOR001W, strain rrp6, stronger effect = lower value 0.948 | locus YOR070C, strain gyp1, stronger effect = lower value 0.964 | locus YOR080W, strain dia2, stronger effect = lower value 0.93 | locus YOR083W, strain WHI5, stronger effect = lower value 0.928 | locus YOR106W, strain vam3, stronger effect = lower value 0.933 | locus YOR265W, strain rbl2, stronger effect = lower value 0.958 | locus YOR270C, strain vph1, stronger effect = lower value 0.865 | locus YOR290C, strain snf2, stronger effect = lower value 0.893 | locus YPL051W, strain arl3, stronger effect = lower value 0.92 | locus YPL078C, strain atp4, stronger effect = lower value 0.956 | locus YPL240C, strain hsp82, stronger effect = lower value 0.952

COc1ccc2oc(-c3ccccc3OC)cc(=O)c2c1
inactive: locus YHR030C, strain SLT2, stronger effect = lower value 0.875 | locus YHR079C, strain IRE1, stronger effect = lower value 0.911 | locus YJL095W, strain BCK1, stronger effect = lower value 0.889 | locus YJR066W, strain TOR1, stronger effect = lower value 0.851 | locus YLR113W, strain HOG1, stronger effect = lower value 0.966 | locus YNL183C, strain NPR1, stronger effect = lower value 0.883 | locus YOR231W, strain MKK1, stronger effect = lower value 0.91 | locus YPL256C, strain CLN2, stronger effect = lower value 0.936

Source: PubChem BioAssay AID1159580 (chemical genetic matrix, 2015)
